High-throughput results: PubChem, ICCB-Longwood Screening Facility, Harvard Medical School
Only a selection was taken, and hits are over-represented in it overall.
Choline anaer gr: inhibitors of anaerobic choline-dependent gram-negative bacterial growth; Gram-negative bacterium anaerobic choline minimal medium, absorbance growth; hits give low values; calls only; 55,000 tested, 0.2% active; call rule not given here
The depositor's hits bear a star; i = inactive; + = active, no number.

SMILES	Choline anaer gr
CCCCC[C@H](O)/C=C/[C@H]1[C@H](O)CC(=O)[C@@H]1CCCCCCC(=O)O	i
Cc1ccc(CNC(=O)CCC(=O)N2CC=C(c3c[nH]c4ccccc34)CC2)cc1	i
Cc1[nH]c(C)c(S(=O)(=O)N2CCC(C(=O)N3CCN(C4CCCCC4)CC3)CC2)c1C(=O)N1CCCC1	+
COc1cccc(-c2nn(Cc3nc(-c4ccc(Cl)cc4)oc3C)c(=O)c3noc(C)c23)c1	i
CS(=O)(=O)NCc1nnc(C(=O)Nc2ccc(F)cc2)s1	i
O=c1c2cc3c(cc2nc(SCc2nc(-c4cccc(F)c4)no2)n1CC1CCCO1)OCO3 (centres undefined)	i
CCCCC[C@H](O)/C=C/[C@H]1[C@H](O)CC(=O)[C@H]1CCCCCCC(=O)O	i
COc1ccc(-c2nc3nc(C)cc(C)n3c2Nc2ccc(Cl)cc2)cc1	i
O=C(c1sc2ncccc2c1-n1cccc1)N1CCN(c2ccc(F)cc2)CC1	i
